# Screening data (PubChem)
# In the library only some 18% were active in any assay of this set; here they are far more common.
# TDP1 inh = inhibitors of human tyrosyl-DNA phosphodiesterase TDP1; Q9NUW8; recombinant TDP1, AlphaScreen DNA substrate cleavage; Potency, µM (doses to about 130 µM), inactives show at the top dose activity change, negative = inhibition, most hits filed as inhibitors; hit rate 0.28% among 350,000; also: potency is read from the fitted curve at half-maximal effect; nearly all actives have a fitted effect of over 40% in size
#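 Recombinant human Tdp1 (E. coli-expressed, 1 nM final) preincubated with compounds 15 min at room temperature, then 5'-biotin/3'-phosphotyrosine-FITC DNA substrate (15 nM final) added for 5 min. AlphaScreen beads (10 ug/ml final) added 10 min; cleavage lowers signal.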
# CtBP-E1A blk = inhibitors of CtBP/E1A interaction | AlphaScreen GST-E1A/His-CtBP binding, 1536-well; stronger effect = lower value | activity change, % (no concentration beside the values) | hit rate 0.49% among 340,000 | AID 651724; in the data active = activity change below about -65%; inconclusive = mostly about -30% to -63%
#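 In 5 uL wells, 23 nL compound meets equimolar GST-E1A and His-CtBP (5X stock 125 nM each) for 2 h, 37 °C. Beads (5X, 50 ug/mL) then 1 h, 37 °C, dark.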
# TDP1 cell noCPT = qHTS for Inhibitors of human tyrosyl-DNA phosphodiesterase 1 (TDP1): qHTS in cells in absence of CPT; DT40 Tdp1-/- hTDP1 cells, no CPT, ATP luminescence, 48 h; hit rate 15% among 420,000; Potency, µM (titrated, usually from 46.2 µM), for inactives: at the highest dose activity change, negative = growth inhibition, actives largely listed as inhibitors; also: potency is read from the fitted curve at half-maximal effect; nearly all actives have a fitted effect of over 55% in size
#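 Chicken DT40 Tdp1-/- cells complemented with human TDP1, screened without camptothecin (DMSO vehicle only), 400 cells/well. Compounds pin-transferred, cells incubated at 37 °C for at least 48 hr. Growth read as ATP-dependent luminescence (CellTiter-Glo, 30 min at RT).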
# DT40 TDP1 CPT = DT40-hTDP1 cell growth loss with CPT | chicken DT40 Tdp1-/-;hTDP1 cells + 20 nM CPT, ATP luminescence, 48 h | Potency, µM (series often up to 46.2 µM), inactives show top-dose activity change, negative = growth inhibition, hits mostly inhibitors | hit rate 12% among 420,000 | AID 686979; also: potency is read from the fitted curve at half-maximal effect; nearly all actives have a fitted effect of over 55% in size
#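 Cell growth measured by CellTiter-Glo luminescence after a minimum 48 h, 37 C compound exposure with 20 nM CPT in Tdp1-knockout DT40 cells stably expressing hTDP1, seeded 400/well; qHTS titration format.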
# IL-1B inflam inh = blocks inflammasome-driven IL-1 beta release; hit rate 4.7% among 360,000; THP-1 LPS/ATP IL-1B secretion, AlphaLISA, 16 h; stronger effect = lower value; AID 743279; activity change, % at 57.5 µM; in the data active = activity change below about -50%; inconclusive = mostly about -30% to -49%
#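 Secreted IL-1B measured by AlphaLISA bead assay after 16 h compound exposure of THP-1 cells; compounds (final up to 57.5 uM) added 1 h before LPS (250 ng/mL) and ATP (1.25 mM) stimulation; lower signal means less secretion.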
# Six1-Eya2 blk = inhibitors of human Six1/Eya2 interaction; hit rate 0.56% among 360,000; AID 651725; AlphaScreen GST-Six1/His-Eya2 binding, biochemical; stronger effect = lower value; Q15475+O00167; activity change, % (no concentration beside the values); in the data active = activity change below about -65%; inconclusive = mostly about -30% to -63%
#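 Compounds are tested against tagged Six1 and Eya2 proteins bridged by glutathione donor and nickel acceptor beads; after a one-hour incubation at 37 °C without light, AlphaScreen emission is recorded.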
# Numbers without * were called inactive; ? = inconclusive; · = no result given; [ ] = dose if it differs, or a comment. Unless noted, calls follow the shape of the dose curve; as a rule, active = well fitted curve in the direction sought with a large enough effect; inconclusive = small, poorly fitted or top-dose-only effect, or another doubt; inactive = no such curve, though single readings can be large; an effect the other way counts as inactive or inconclusive. % is scaled to controls: 0 for no effect and ±100 for the full control effect.
SMILES,TDP1 inh,CtBP-E1A blk,TDP1 cell noCPT,DT40 TDP1 CPT,IL-1B inflam inh,Six1-Eya2 blk
S=C(c1ccc(OCc2ccccc2)cc1)N1CCCC1,3%,·,?,18µM*,-5,-7
O=c1[nH]cnc2c1C(c1ccc(Cl)cc1)c1c(nc[nH]c1=O)O2,7%,-8,9%,22%,0,-13
CC(C)(C)c1ccc(NC(=O)Nc2ccc(F)cc2)cc1,1%,5,6.5µM*,5.2µM*,?,2
CN1C(=O)Cc2cc(S(=O)(=O)NCCc3ccccc3)ccc21,7%,-3,?,?,3,2
O=C1N=C(N2CCOCC2)S/C1=C\c1ccc(-c2ccccc2Cl)o1,-2%,6,?,-22%,-17,-1
Cc1ccc(Cl)cc1N1CCN(C(=O)c2cc3c(=O)n(C)c4ccccc4c3s2)CC1,2%,·,2%,8%,·,·
Cc1ccc2occ(CC(=O)N(Cc3ccc(N(C)C)cc3)C3CCS(=O)(=O)C3)c2c1 (configuration not stated),12%,·,?,?,·,·
Cc1ccc(-c2csc3nc(-c4ccncc4)[nH]c(=O)c23)cc1,·,-8,2.6µM*,4.1µM*,-7,5
Cc1c(Nc2scc(-c3ccccc3)[n+]2-c2ccccc2)c(=O)n(-c2ccccc2)n1C,5%,4,21µM*,?,-27,-10
Cc1cccc(OCC(=O)NCCN2CCOCC2)c1,-11%,0,-13%,-3%,0,1
CC1=C(c2ccc(Cl)cc2)S(=O)(=O)N=C1N1CCN(c2cccc(C)c2)C(C)C1 (configuration not stated),6%,·,5.2µM*,5.2µM*,·,·
C=CCC[C@H](Cc1ccc(F)cc1)C(=O)OC[C@H]1CCCN1C(=O)[C@@H](CC=C)CC(=O)NCCO,2%,0,?,?,-25,0
CCOC(=O)c1c(NC(=O)C(C)Sc2cn(CCNC(=O)c3ccc(OCC)cc3)c3ccccc23)sc2c1CCC2 (configuration not stated),2%,·,?,?,·,·
O=C(Nc1cccc(C(=O)N2CCCC2)c1)C1CCCC1,·,7,7%,7%,31,0
NNC(=O)CSc1nnnn1-c1ccccc1,6%,0,-5%,-4%,74,1
Cc1cc2nc(-c3ccc(SCc4ccc(C#N)cc4)nc3)[nH]c2cc1C,6%,-17,23µM*,?,-12,-4
COc1ccc(CC(=O)Nc2c(C(=O)N3CCN(c4ccccc4OC)CC3)oc3ccccc23)cc1OC,7%,-16,23µM*,?,22,-13
COc1ccc(CCNC(=O)c2ccc(NC(=O)CC3SC(N4CCCC4)=NC3=O)cc2)cc1 (configuration not stated),4%,8,?,?,25,6
CCCCNC(=O)Nc1ccccn1,-1%,6,-1%,-3%,-2,1
Cc1nnc(N(C)C(=O)c2ccncc2)s1,5%,·,-2%,-1%,12,0
CCOc1cc2[nH]c(=S)n(CCN3CCCCC3CC)c(=O)c2cc1OCC (configuration not stated),0%,-18,16µM*,?,-24,1
CN(c1ccccc1)S(=O)(=O)c1cccc(NC(=O)CN2C(=O)NC3(CCCCC3)C2=O)c1,2%,2,-4%,-11%,-6,-3
O=[N+]([O-])c1cc(S(=O)(=O)Nc2cccc(Cl)c2)ccc1N/N=C/c1ccc(N2CCOCC2)cc1,·,·,10µM*,?,5,-16
